The structures appear in SMILES notation.

The subject of this assay is Vero E6 infected with SARS-CoV-2. The assay is described as follows: morphology score (similarity to uninfected cells); higher = more like uninfected cells. Particulars: 24 h.
For `Oc1cc(O)c(Cl)cn1` [gimeracil] (10 µM), the morphology score came to 0.103.

`NCCS` [cysteamine] (10 µM): the morphology score was -0.0321.

In turn, `CC(C)N(CCC(=O)c1ccc2ccccc2c1)Cc1ccccc1` (10 µM) returned a morphology score of 0.0866.

With `NCCNCCNCCN` [trientine] (10 µM), the morphology score was -0.00487.

In turn, `COC(=O)N1CCN(Cc2cccc(NC(=O)Nc3ccc(C)nc3)c2F)CC1` [omecamtiv-mecarbil] (10 µM) registered a morphology score of 0.272.

On to `NC(=O)C[C@H](N)C(=O)O` [L-asparagine] (10 µM), for which the morphology score was determined as 0.14.

As for `CCCN(CCC)C(=O)C(CCC(=O)OCCCN1CCN(CCOC(=O)Cc2c(C)n(C(=O)c3ccc(Cl)cc3)c3ccc(OC)cc23)CC1)NC(=O)c1ccccc1` (centres undefined) [proglumetacin] (10 µM), the morphology score turned out to be 0.0923.

As for `CC(=O)N[C@@H](CC(=O)O)C(=O)N[C@@H](CCC(=O)O)C(=O)O` [spaglumic-acid] (10 µM), the morphology score stood at 0.121.

Compound `Cc1nc(N)sc1CCN` [amthamine] (10 µM) returned a morphology score of 0.148.

The compound `c1ccc(-c2nn3c(c2-c2ccnc4cc(OCCN5CCOCC5)ccc24)CCC3)nc1` (10 µM) gave a morphology score of 0.686.

The compound `Clc1cc(Cl)c(OCC#CI)cc1Cl` [haloprogin] (10 µM) came in with a morphology score of 0.57.

Regarding `C[C@@H](N)Cc1c[nH]c2ccc(O)cc12` [alpha-methylserotonin] (10 µM), the morphology score worked out at 0.251.

`O=C(c1ccc(OCCN2CCCCC2)cc1)c1c(-c2ccc(O)cc2)sc2cc(O)ccc12` [raloxifene] (0.833333 µM) came in with a morphology score of 0.0812.

For `CO/N=C(\C(=O)N[C@@H]1C(=O)N2C(C(=O)OCOC(=O)C(C)(C)C)=C(C)CS[C@H]12)c1csc(N)n1` [cefetamet-pivoxil] (10 µM), the morphology score amounted to 0.225.

The values are drawn from the supplement of paper PMC13380429.
